About 2,000 (36%) of roughly 5,500 compounds were called active. About 18% were inconclusive and are not listed. Rule as the data show it: active = normalized growth mostly below about 0.91 (no sharp cut-off); inconclusive = no clear call, values can overlap the other calls; inactive = mostly above about 0.92. This is one part of the list.
Experiment: chemical genetic growth profiling, strain panel (AID 1159580);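 also: tested at 20 µM; growth read once vehicle control cultures reached saturation at 30 °C; 1 = growth at the plate median or of vehicle wells; lower values mean less growth of the strain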
Details: growth OD

Measured: normalized growth

Cc1ccc(-c2cc(C(F)(F)F)nn2-c2ccc(S(N)(=O)=O)cc2)cc1
inactive: S. cerevisiae deletion strains, locus YJR075W, strain HOC1, hits give low values 1.02 | S. cerevisiae deletion strains, locus YKL009W, strain mrt4, hits give low values 0.965 | S. cerevisiae deletion strains, locus YKL068W, hits give low values 1 | S. cerevisiae deletion strains, locus YKL085W, strain MDH1 (second series), hits give low values 1 | S. cerevisiae deletion strains, locus YKL085W, strain MDH1, hits give low values 1 | S. cerevisiae deletion strains, locus YKL160W, strain elf1, hits give low values 1.03 | S. cerevisiae deletion strains, locus YKL190W, strain CNB1, hits give low values 0.999 | S. cerevisiae deletion strains, locus YKR001C, strain vps1, hits give low values 0.988 | S. cerevisiae deletion strains, locus YKR026C, strain gcn3, hits give low values 1.03 | S. cerevisiae deletion strains, locus YKR091W, strain srl3, hits give low values 1.02 | S. cerevisiae deletion strains, locus YLL001W, strain dnm1, hits give low values 1.03 | S. cerevisiae deletion strains, locus YLL026W, hits give low values 1.02 | S. cerevisiae deletion strains, locus YLL041C, strain sdh2, hits give low values 1.02 | S. cerevisiae deletion strains, locus YLR027C, strain aat2, hits give low values 1.02 | S. cerevisiae deletion strains, locus YLR039C, strain RIC1, hits give low values 0.967 | S. cerevisiae deletion strains, locus YLR058C, strain SHM2, hits give low values 0.998 | S. cerevisiae deletion strains, locus YLR102C, strain apc9, hits give low values 1.01 | S. cerevisiae deletion strains, locus YLR113W, strain HOG1, hits give low values 0.984 | S. cerevisiae deletion strains, locus YLR221C, strain rsa3, hits give low values 1.03 | S. cerevisiae deletion strains, locus YLR258W, strain gsy2, hits give low values 1.02 | S. cerevisiae deletion strains, locus YLR262C, strain YPT6 (second series), hits give low values 1.01 | S. cerevisiae deletion strains, locus YLR262C, strain YPT6, hits give low values 0.939 | S. cerevisiae deletion strains, locus YLR268W, strain sec22, hits give low values 1.08 | S. cerevisiae deletion strains, locus YLR320W, strain mms22, hits give low values 1.04 | S. cerevisiae deletion strains, locus YLR330W, strain CHS5, hits give low values 1 | S. cerevisiae deletion strains, locus YLR342W, strain FKS1 (second series), hits give low values 1.04 | S. cerevisiae deletion strains, locus YLR342W, strain FKS1, hits give low values 1.03 | S. cerevisiae deletion strains, locus YLR357W, strain rsc2, hits give low values 1.09 | S. cerevisiae deletion strains, locus YLR370C, strain arc18, hits give low values 1.03 | S. cerevisiae deletion strains, locus YLR371W, strain rom2, hits give low values 1.02 | S. cerevisiae deletion strains, locus YLR384C, strain iki3, hits give low values 1.02 | S. cerevisiae deletion strains, locus YLR418C, strain cdc73, hits give low values 1.01 | S. cerevisiae deletion strains, locus YML016C, strain PPZ1, hits give low values 0.989 | S. cerevisiae deletion strains, locus YML032C, strain rad52, hits give low values 1.05 | S. cerevisiae deletion strains, locus YML120C, strain ndi1, hits give low values 1.03 | S. cerevisiae deletion strains, locus YML124C, strain tub3, hits give low values 1.01 | S. cerevisiae deletion strains, locus YMR058W, strain fet3, hits give low values 1.03 | S. cerevisiae deletion strains, locus YMR078C, strain ctf18, hits give low values 1.02 | S. cerevisiae deletion strains, locus YMR125W, strain sto1, hits give low values 1.03 | S. cerevisiae deletion strains, locus YMR129W, hits give low values 1.02 | S. cerevisiae deletion strains, locus YMR205C, strain PFK2, hits give low values 1.04 | S. cerevisiae deletion strains, locus YMR223W, strain ubp8, hits give low values 0.999 | S. cerevisiae deletion strains, locus YMR231W, strain pep5, hits give low values 1.03 | S. cerevisiae deletion strains, locus YMR263W, strain SAP30, hits give low values 1.01 | S. cerevisiae deletion strains, locus YMR307W, strain GAS1, hits give low values 0.959 | S. cerevisiae deletion strains, locus YNL067W, strain RPL9B, hits give low values 1.02 | S. cerevisiae deletion strains, locus YNL071W, strain lat1, hits give low values 1.02 | S. cerevisiae deletion strains, locus YNL128W, strain TEP1, hits give low values 1.02 | S. cerevisiae deletion strains, locus YNL153C, strain GIM3, hits give low values 1.03 | S. cerevisiae deletion strains, locus YNL183C, strain NPR1, hits give low values 0.954 | S. cerevisiae deletion strains, locus YNL209W, strain ssb2, hits give low values 1.02 | S. cerevisiae deletion strains, locus YNL233W, strain BNI4, hits give low values 1.02 | S. cerevisiae deletion strains, locus YNL248C, strain rpa49, hits give low values 1.03 | S. cerevisiae deletion strains, locus YNL250W, strain rad50, hits give low values 1.02 | S. cerevisiae deletion strains, locus YNL271C, strain bni1, hits give low values 1.01 | S. cerevisiae deletion strains, locus YNL298W, strain CLA4, hits give low values 0.992 | S. cerevisiae deletion strains, locus YNL307C, strain MCK1, hits give low values 1 | S. cerevisiae deletion strains, locus YNL322C, strain KRE1 (second series), hits give low values 1.03 | S. cerevisiae deletion strains, locus YNL322C, strain KRE1, hits give low values 0.997 | S. cerevisiae deletion strains, locus YNR049C, strain mso1, hits give low values 1.03 | S. cerevisiae deletion strains, locus YNR052C, strain pop2, hits give low values 1.01 | S. cerevisiae deletion strains, locus YOL006C, strain TOP1, hits give low values 1 | S. cerevisiae deletion strains, locus YOL012C, strain htz1 0.962 | S. cerevisiae deletion strains, locus YOL147C, strain pex11, hits give low values 1.01 | S. cerevisiae deletion strains, locus YOR001W, strain rrp6, hits give low values 1.03 | S. cerevisiae deletion strains, locus YOR061W, strain CKA2, hits give low values 0.998 | S. cerevisiae deletion strains, locus YOR069W, strain VPS5, hits give low values 0.996 | S. cerevisiae deletion strains, locus YOR070C, strain gyp1, hits give low values 1.02 | S. cerevisiae deletion strains, locus YOR080W, strain dia2, hits give low values 1.05 | S. cerevisiae deletion strains, locus YOR083W, strain WHI5, hits give low values 1.02 | S. cerevisiae deletion strains, locus YOR106W, strain vam3, hits give low values 1.04 | S. cerevisiae deletion strains, locus YOR136W, strain idh2, hits give low values 1.01 | S. cerevisiae deletion strains, locus YOR144C, strain elg1, hits give low values 1.01 | S. cerevisiae deletion strains, locus YOR184W, strain ser1, hits give low values 1.01 | S. cerevisiae deletion strains, locus YOR231W, strain MKK1, hits give low values 0.968 | S. cerevisiae deletion strains, locus YOR265W, strain rbl2, hits give low values 1.01 | S. cerevisiae deletion strains, locus YOR270C, strain vph1, hits give low values 1.07 | S. cerevisiae deletion strains, locus YOR290C, strain snf2, hits give low values 1.03 | S. cerevisiae deletion strains, locus YOR316C, strain cot1, hits give low values 1.01 | S. cerevisiae deletion strains, locus YPL051W, strain arl3, hits give low values 1.02 | S. cerevisiae deletion strains, locus YPL055C, strain LGE1, hits give low values 0.986 | S. cerevisiae deletion strains, locus YPL078C, strain atp4, hits give low values 1.02 | S. cerevisiae deletion strains, locus YPL106C, strain sse1, hits give low values 1.04 | S. cerevisiae deletion strains, locus YPL240C, strain hsp82, hits give low values 1.02 | S. cerevisiae deletion strains, locus YPL241C, strain CIN2, hits give low values 0.995 | S. cerevisiae deletion strains, locus YPL256C, strain CLN2, hits give low values 0.96 | S. cerevisiae deletion strains, locus YPR119W, strain clb2, hits give low values 1.01 | S. cerevisiae deletion strains, locus YPR141C, strain kar3, hits give low values 1 | S. cerevisiae deletion strains, locus YPR163C, strain tif3, hits give low values 1.02 | S. cerevisiae deletion strains, locus YPR167C, strain met16, hits give low values 1.01 | S. cerevisiae deletion strains, strain wtn01, hits give low values 1.03 | S. cerevisiae strains, strain wild type, hits give low values 0.996
